Sfp inh: qHTS Assay for Inhibitors of Bacillus subtilis Sfp phosphopantetheinyl transferase (PPTase); 4'-phosphopantetheinyl transferase ffp (Bacillus subtilis), Q9F4F7; Biochemical Sfp PPTase activity, qHTS; Potency, µM, for the others: largest response in the series, negative = inhibition, usual class: inhibitors; 310,000 compounds, 3.5% hits;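 also: the enzyme is Sfp with the accession as filed and its product quenches rhodamine fluorescence; 0% = enzyme reaction without inhibitor and -100% = no enzyme wells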
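Reaction rates are the 30-min fluorescence difference (ex 525, em 598 nm) in wells containing 15 nM Sfp, 5 uM rhodamine-CoA and 12.5 uM BHQ-2-YbbR at pH 7.6 with 10 mM MgCl2.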
HP1b chromo inh: HTS for Inhibitors of HP1-beta Chromodomain Interactions with Methylated Histone Tails. Chromobox protein homolog 1 (Homo sapiens), P83916. AlphaScreen HP1-beta / biotin-H3K9me3 peptide binding. Potency, µM (highest dose often 114 µM), inactives show at the highest dose activity change, negative = inhibition, actives largely listed as inhibitors. 390,000 compounds, 0.56% hits. AID 540317, 2011; also: nearly all actives have a fitted effect of over 70% in size
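HP1-beta protein (50 nM final) preincubated 30 min at room temperature with biotinylated H3(1-18)K9me3 peptide (50 nM) in PBS pH 7.4, 0.01% Tween-20, then compound added for 30 min. AlphaScreen streptavidin donor/nickel chelate acceptor beads (10 ug/mL final), 30 min dark, luminescence read.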
G9a block: qHTS Assay for Inhibitors of Histone Lysine Methyltransferase G9a | Histone-lysine N-methyltransferase EHMT2 (Homo sapiens), Q96KQ7 | G9a H3K9 monomethylation, AlphaScreen, 2 h | Potency, µM (titrated, usually from 102 µM), inactives show at the top dose activity, negative = inhibition, hits mostly inhibitors | 350,000 compounds, 8.8% hits | AID 504332, 2011; also: % is scaled to controls: 0 for no effect and ±100 for the full control effect; nearly all actives have a fitted effect of over 75% in size
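Enzyme 20 nM + cpd, 15 min RT; add b-H3K9 pep 500 nM / SAM 20 uM; 2 h RT; anti-H3K9me1 Ab 0.5 ug/mL + SA donor / anti-rabbit acceptor beads 20 ug/mL each, 10 min; AlphaScreen read.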
JMJD2A Tudor inh: qHTS Assay for Inhibitors of JMJD2A-Tudor Domain. Lysine-specific demethylase 4A (Homo sapiens), O75164. 390,000 compounds, 4.4% hits. Potency, µM (doses to about 114 µM), inactives show at the top dose activity change, negative = inhibition, usual class: inhibitors. AlphaScreen JMJD2A-Tudor / H3K4me3 peptide binding; also: % is scaled to controls: 0 for no effect and ±100 for the full control effect; nearly all actives have a fitted effect of over 50% in size
Target sequence (O75164 whole entry, looked up, the tested form may be a part): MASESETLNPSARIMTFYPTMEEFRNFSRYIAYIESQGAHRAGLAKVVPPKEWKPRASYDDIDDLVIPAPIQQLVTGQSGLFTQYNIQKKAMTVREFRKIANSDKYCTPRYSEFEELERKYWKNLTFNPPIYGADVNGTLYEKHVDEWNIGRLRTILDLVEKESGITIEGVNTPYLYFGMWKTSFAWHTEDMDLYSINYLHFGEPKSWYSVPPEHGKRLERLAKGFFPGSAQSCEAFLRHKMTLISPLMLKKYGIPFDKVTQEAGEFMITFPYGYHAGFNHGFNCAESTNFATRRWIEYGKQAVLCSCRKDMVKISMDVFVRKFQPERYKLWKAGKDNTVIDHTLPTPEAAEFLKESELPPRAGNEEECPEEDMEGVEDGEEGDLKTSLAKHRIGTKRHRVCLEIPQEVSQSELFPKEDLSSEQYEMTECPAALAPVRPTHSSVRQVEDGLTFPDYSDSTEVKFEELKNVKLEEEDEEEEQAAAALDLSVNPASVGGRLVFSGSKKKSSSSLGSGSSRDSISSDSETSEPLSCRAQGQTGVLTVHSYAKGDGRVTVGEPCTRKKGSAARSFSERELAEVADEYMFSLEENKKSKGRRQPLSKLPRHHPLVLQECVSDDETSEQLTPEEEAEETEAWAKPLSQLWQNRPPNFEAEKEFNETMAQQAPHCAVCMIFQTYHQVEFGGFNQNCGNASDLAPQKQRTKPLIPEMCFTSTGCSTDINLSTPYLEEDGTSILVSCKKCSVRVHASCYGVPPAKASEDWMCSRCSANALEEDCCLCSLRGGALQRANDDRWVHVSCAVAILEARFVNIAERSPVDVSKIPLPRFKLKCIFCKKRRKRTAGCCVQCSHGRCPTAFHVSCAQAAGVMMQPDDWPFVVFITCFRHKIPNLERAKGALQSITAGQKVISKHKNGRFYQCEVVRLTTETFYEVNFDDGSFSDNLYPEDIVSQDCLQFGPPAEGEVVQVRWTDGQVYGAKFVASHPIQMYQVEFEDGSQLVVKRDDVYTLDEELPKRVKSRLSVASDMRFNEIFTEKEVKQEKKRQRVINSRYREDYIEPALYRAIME
BAZ2B block: qHTS Assay for Inhibitors of BAZ2B; AlphaScreen BAZ2B-H3K14Ac peptide displacement; Bromodomain adjacent to zinc finger domain protein 2B (Homo sapiens), Q9UIF8; 360,000 compounds, 4.4% hits; Potency, µM (titrated, usually from 114 µM), for inactives: at the highest dose activity change, negative = inhibition, hits mostly inhibitors; AID 504333, 2011; also: % is scaled to controls: 0 for no effect and ±100 for the full control effect; nearly all actives have a fitted effect of over 60% in size
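In this displacement format the biotinylated H3(5-23) peptide acetylated at Lys14 serves as ligand at 50 nM, with BAZ2B at 50 nM in PBS pH 7.4 containing 0.01% Tween-20. Donor and acceptor beads are 10 ug/mL final.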
L3MBTL1 block: qHTS Assay for the Inhibitors of L3MBTL1; Lethal(3)malignant brain tumor-like protein 1 (Homo sapiens), Q9Y468; AlphaScreen L3MBTL1–H3K9me1 peptide binding; Potency, µM (titrated, usually from 57.1 µM), inactives show at the highest dose activity, negative = inhibition, usual class: inhibitors; 230,000 compounds, 0.66% hits; AID 485360, 2010; also: % is scaled to controls: 0 for no effect and ±100 for the full control effect; nearly all actives have a fitted effect of over 60% in size
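L3MBTL1 (50 nM) pre-complexed 30 min with biotinylated H3(1-15)K9me1 peptide (75 nM), then compounds added for 30 min at room temperature; AlphaScreen streptavidin donor/nickel chelate acceptor beads (10 ug/mL final) read after 30 min dark incubation.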
* hit, by the source's call; u = inconclusive; x = not tested or not shown; [ ] = dose if it differs, or a comment. Compounds with a hit are over-represented: about 12% of the library has one in this group of screens. Calls follow the shape of the dose curve; as a rule, active = well fitted curve in the direction sought with a large enough effect; inconclusive = small, poorly fitted or top-dose-only effect, or another doubt; inactive = no such curve, though single readings can be large; an effect the other way counts as inactive or inconclusive. Potency is read from the fitted curve at half-maximal effect.

SMILES	Sfp inh	HP1b chromo inh	G9a block	JMJD2A Tudor inh	BAZ2B block	L3MBTL1 block
Cc1ccc(NC(=O)c2ccc(Cl)c(N3C(=O)C=CC3=O)c2)cc1	2.8µM*	u	-40%[0.501 µM]	7.9µM*	22µM*	-1%
O=C(CCc1ccccc1Cl)NC1CCCN(c2ccc(C(F)(F)F)cn2)C1 (stereo not drawn)	6%	32%	27%[59 µM]	-7%	1%	x
COc1ccccc1N1CCN(C/C(C)=C/c2ccccc2)CC1	7%	18%	-1%[12.7 µM]	-28%	56µM*	x
Cc1cc(C)cc(NC(=O)CCc2nnc3n(CC(C)C)c(=O)c4ccccc4n23)c1	x	30%	1%[59 µM]	-9%	3%	x
O=S(=O)(Nc1ccc2nc(N3CCOCC3)sc2c1)c1ccc(Cl)cc1	x	33%	10µM*	-21%	-1%	3%
CC(=O)NC(c1ccco1)c1cc(Cl)c2ccccc2c1O (stereo not drawn)	x	14%	-49%[12.7 µM]	-30%	-11%	-8%
Nn1c(Cc2ccc(F)cc2)n[nH]c1=S	-29%	-16%	3.5µM*	4.5µM*	x	2%
CCN(CC)c1ccc2nc3ccccc3[n+](CC)c2c1	u	u	14µM*	u	40µM*	20µM*
COC(=O)c1sc(N2C(=O)c3oc4cc(C)c(C)cc4c(=O)c3C2c2ccccc2F)nc1C (stereo not drawn)	x	34%	-10%[59 µM]	-1%	-28%	x
Clc1cccc(-c2nn3c(Cn4cnc5ccccc54)nnc3s2)c1	20µM*	-28%	u	-28%	-1%	-14%
COc1ccc(C(C)=O)cc1COC(=O)CCNS(=O)(=O)c1ccc(C)cc1	x	-1%	50µM*	-10%	8%	-3%
COc1cccc(C2C3=C(CCCC3=O)Nc3[nH]n(-c4ccccc4)c(=O)c32)c1 (stereo not drawn)	18%	10%	u	-13%	-30%	-5%
COc1cc(C2C=C(C(=O)O)Nc3ncnn32)ccc1O (stereo not drawn)	x	27%	13µM*	79µM*	-32%	x
CCN(CC(=O)N1CCCC1)S(=O)(=O)c1cc(C)ccc1OC	15%	16%	25%	-13%	8%	-3%
O=C(O)CN1CCc2ccccc2C1	-11%	-23%	u	28µM*	-5%	-3%
COc1ccc(C(C)C)cc1S(=O)(=O)NCCc1c(C)[nH]c2c(Cl)cccc12	x	-12%	u	u	28µM*	x
O=C(Nc1nnc(-c2ccccc2Cl)o1)c1ccc(S(=O)(=O)N2CCCCCC2)cc1	-24%	52%	-4%	-12%	7%	13%
COc1ccc(NC(=O)Cn2nnc3sc4c(c3c2=O)CCCC4)cc1	x	8%	-38%[59 µM]	-20%	-12%	x
CCN(CC)S(=O)(=O)c1cccc(-c2nnc(SCC(N)=O)n2C)c1	14%	12%	-7%[59 µM]	-8%	-16%	x
c1ccc(-n2c(-c3ccco3)nnc2-c2ccco2)cc1	13%	31%	30%[12.7 µM]	-3%	13%	x
CN(/N=C/c1ccc(-c2ccc([N+](=O)[O-])cc2)o1)c1ccccc1	-4%	u	-5%	25µM*	-36%	-12%
CC(=O)NCCCc1ccc(C(=O)COC(=O)CNC(=O)c2ccc3ccccc3c2)cc1	x	9%[57 µM]	x	3%[57.1 µM]	x	x
c1ccc(Cc2nn3c(C4COc5ccccc5O4)nnc3s2)cc1 (stereo not drawn)	14µM*	-31%	5µM*	-32%	-23%	-8%
COc1ccccc1CN1CCCC(CN(CCN(C)C)C(=O)C2CCCC2)C1 (stereo not drawn)	23%	5%	-7%	-6%	4%	2%
O=c1[nH]c(-c2ccc(F)cc2)nc2c1sc(=S)n2-c1ccccc1	-11%	18%	40µM*	u	50µM*	7%
SMILES	Sfp inh	HP1b chromo inh	G9a block	JMJD2A Tudor inh	BAZ2B block	L3MBTL1 block
COC(=O)c1ccc(C(NC(=O)OCc2ccccc2)/C(=C/[C@@H](C)C(=O)NCC2CC2)c2cccnc2)cc1 (stereo partly drawn)	32%	x	x	x	x	x
O=C(COc1cccc(Cl)c1)NNC(=S)Nc1ccccc1	-4%	u	7.1µM*	-29%[57.1 µM]	9%	-2%
O=S1(=O)CCC(NCC2CCCO2)C1 (stereo not drawn)	12%	25%	50µM*	-20%	-31%	-1%
COc1ccccc1OCc1cc(-c2ccccc2)no1	6%	211%	178%	131%	152%	51%
Cc1ccc(C)c(N=Cc2ccc(-c3ccc([N+](=O)[O-])cc3)o2)c1	19%	u	35µM*	56µM*	u	-5%
Nc1ccc(-c2ccc(N)c([N+](=O)[O-])c2)cc1[N+](=O)[O-]	-1%	-2%	71µM*	-25%	-3%	-26%
O=C(CSc1nc2c(oc3ccccc32)c(=O)n1Cc1ccco1)Nc1ccccc1Cl	x	12%	8%[59 µM]	-15%	-2%	x
Cc1ccc(S(=O)(=O)N2CCCN(C(C)c3nc4ccccc4c(=O)[nH]3)CC2)cc1 (stereo not drawn)	x	30%	-4%[12.7 µM]	-10%	-32%	-3%
Cc1cc(C(=O)Nc2ncn[nH]2)ccc1[N+](=O)[O-]	0%	54%	-7%[59 µM]	-24%	50µM*	-5%
CN(C(=O)c1ccc(OC2CCN(Cc3ccccn3)CC2)cc1)C1CCCCC1	17%	56%	19%	-14%	-24%	x
COc1ccc(-c2cc(=Nc3ccc(C(=O)O)cc3)c3cc(C)ccc3o2)cc1	17%	-4%	u	u	x	x
O=C(O)C1CCCCC1C(=O)Nc1cccc(Br)c1 (stereo not drawn)	x	25µM*	16%[2.33 µM]	25µM*	u	13µM*
CC(=O)C1=C(c2cccc([N+](=O)[O-])c2)N(C(C)=O)n2c(C)nnc2S1	-11%	20%	10µM*	-36%	u	x
O=C(CCc1ccccc1)NNC(=S)NC(=O)c1ccc(Cl)cc1	50µM*	-21%	1.6µM*	-36%	9%	x
O=C(COCc1cc(-c2ccc(F)cc2)on1)Nc1cc(Cl)cc(Cl)c1	x	16%	11%[59 µM]	-4%	8%	x
c1ccc(-c2nnc3sc(-c4ccncc4)nn23)cc1	-19%	-16%	-4%[12.7 µM]	-25%	2%	-11%
CCc1ccc(NC(=S)Nc2cc(C(=O)O)ccc2N2CC3CC(C2)c2cccc(=O)n2C3)cc1 (stereo not drawn)	56µM*	1%	u	-17%	x	x

Screens (PubChem BioAssay)
